Compounds with a hit are over-represented: about 18% of the library has one in this group of screens.
DT40 TDP1 no CPT: qHTS for Inhibitors of human tyrosyl-DNA phosphodiesterase 1 (TDP1): qHTS in cells in absence of CPT. DT40 Tdp1-/- hTDP1 cells, no CPT, ATP luminescence, 48 h. Potency, µM (doses to about 46.2 µM), inactives show at the top dose activity change, negative = growth inhibition, actives largely listed as inhibitors. hit rate 15% among 420,000; further: potency means the concentration at half of the fitted maximal effect; nearly all actives have a fitted effect of over 55% in size
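Chicken DT40 Tdp1-/- cells stably complemented with human TDP1 were seeded at 400 cells/well with DMSO in place of 20 nM camptothecin. After compound pinning, cells grew at least 48 hr at 37 °C; viability read by CellTiter-Glo luminescence.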
CtBP-E1A inh: blocks the CtBP interaction with E1A; hit rate 0.49% among 340,000; AlphaScreen GST-E1A/His-CtBP binding, 1536-well; hits give low values; activity change, % (concentration not given with the values); in the data active means activity change below about -65%; inconclusive means mostly about -30% to -63%
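GST-E1A and His-tagged CtBP (125 nM each as 5X stock) were preincubated with pin-transferred compound for 2 h at 37 °C in the dark, then glutathione donor and nickel acceptor beads were added for 1 h before AlphaScreen reading.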
IL-1B inflam inh: inhibitors of inflammasome signaling (IL-1 beta secretion) | THP-1 LPS/ATP IL-1B secretion, AlphaLISA, 16 h; hits give low values | activity change, % at 57.5 µM | hit rate 4.7% among 360,000 | AID 743279; in the data active means activity change below about -50%; inconclusive means mostly about -30% to -49%
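THP-1 cells pretreated 1 hr with compounds (up to 57.5 uM final), then stimulated with LPS (250 ng/mL final) plus ATP (1.25 mM final); secreted IL-1B measured by AlphaLISA after 16 hr, decreased signal indicating inhibition.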
Six1-Eya2 inh: inhibitors of human Six1/Eya2 interaction; AlphaScreen GST-Six1/His-Eya2 binding, biochemical; hits give low values; activity change, % (test concentration not listed); hit rate 0.56% among 360,000; in the data active means activity change below about -65%; inconclusive means mostly about -30% to -63%
Target sequence (O00167 whole entry, looked up): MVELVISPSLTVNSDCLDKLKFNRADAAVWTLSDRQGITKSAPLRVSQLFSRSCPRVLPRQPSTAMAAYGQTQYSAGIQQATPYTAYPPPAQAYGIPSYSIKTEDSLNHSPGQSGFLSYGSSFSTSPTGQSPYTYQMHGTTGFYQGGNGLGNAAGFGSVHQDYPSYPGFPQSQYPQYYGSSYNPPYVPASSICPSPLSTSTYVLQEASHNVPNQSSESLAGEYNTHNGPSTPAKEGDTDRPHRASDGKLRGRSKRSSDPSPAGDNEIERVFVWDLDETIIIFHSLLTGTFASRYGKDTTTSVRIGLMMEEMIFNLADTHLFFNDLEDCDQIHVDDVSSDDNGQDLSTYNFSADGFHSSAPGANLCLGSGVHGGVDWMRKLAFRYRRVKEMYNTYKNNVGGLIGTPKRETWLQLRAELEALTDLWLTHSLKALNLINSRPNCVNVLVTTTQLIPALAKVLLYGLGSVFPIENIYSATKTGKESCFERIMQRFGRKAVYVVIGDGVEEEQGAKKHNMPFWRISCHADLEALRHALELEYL
Target sequence (Q15475 whole entry, looked up): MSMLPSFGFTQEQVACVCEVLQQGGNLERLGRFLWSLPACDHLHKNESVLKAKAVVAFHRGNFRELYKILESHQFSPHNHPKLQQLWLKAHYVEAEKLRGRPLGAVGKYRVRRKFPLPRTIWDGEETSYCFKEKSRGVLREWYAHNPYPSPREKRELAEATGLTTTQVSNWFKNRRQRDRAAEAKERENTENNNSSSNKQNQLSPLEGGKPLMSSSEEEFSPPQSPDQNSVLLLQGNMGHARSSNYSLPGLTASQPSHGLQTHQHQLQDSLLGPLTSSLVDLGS
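AlphaScreen with GST-Six1 and His-Eya2 (5X mix: 250 nM and 500 nM), glutathione donor and nickel acceptor beads; buffer 50 mM Tris pH 8.0, 300 mM NaCl, 1 mM TCEP; 1 h at 37 C in the dark.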
TDP1 block: inhibitors of human tyrosyl-DNA phosphodiesterase TDP1 | hit rate 0.28% among 350,000 | recombinant TDP1, AlphaScreen DNA substrate cleavage | Potency, µM (series often up to 130 µM), without a hit: at the highest dose activity change, negative = inhibition, actives largely listed as inhibitors | Q9NUW8; further: potency means the concentration at half of the fitted maximal effect; nearly all actives have a fitted effect of over 40% in size
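Recombinant human Tdp1 (E. coli-expressed, 1 nM final) preincubated with compounds 15 min at room temperature, then 5'-biotin/3'-phosphotyrosine-FITC DNA substrate (15 nM final) added for 5 min. AlphaScreen beads (10 ug/ml final) added 10 min; cleavage lowers signal.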
TDP1 cell CPT: growth inhibition of DT40 Tdp1-/-;hTDP1 cells with camptothecin (screen for TDP1 inhibitors); Potency, µM (series often up to 46.2 µM), inactives show at the top dose activity change, negative = growth inhibition, actives largely listed as inhibitors; AID 686979; chicken DT40 Tdp1-/-;hTDP1 cells + 20 nM CPT, ATP luminescence, 48 h; hit rate 12% among 420,000; further: potency means the concentration at half of the fitted maximal effect; nearly all actives have a fitted effect of over 55% in size
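Cell growth measured by CellTiter-Glo luminescence after a minimum 48 h, 37 C compound exposure with 20 nM CPT in Tdp1-knockout DT40 cells stably expressing hTDP1, seeded 400/well; qHTS titration format.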
The depositor's hits bear a star. Unless noted, the call rests on the fitted dose curve; in most records, active means well fitted curve in the direction sought with a large enough effect; inconclusive means small, poorly fitted or top-dose-only effect, or another doubt; inactive means no such curve, though single readings can be large; an effect the other way counts as inactive or inconclusive. On the % scale 0 is the no-effect control and ±100 the full control effect.

How did COc1ccc(NC(=O)C[C@H]2C(=O)N(c3ccc(Br)cc3)C[C@@H]2c2ccc(OC)cc2)cc1 do in these assays?
DT40 TDP1 no CPT: 20.6µM*; CtBP-E1A inh: -13.3; IL-1B inflam inh: -27.1; Six1-Eya2 inh: -13.3; TDP1 cell CPT: inconclusive

How did Cc1ccc(C(=O)c2ccccc2C(=O)OCC(=O)NCCc2ccccc2)cc1 do in these assays?
DT40 TDP1 no CPT: inconclusive; CtBP-E1A inh: 3.5; IL-1B inflam inh: -74.6*; Six1-Eya2 inh: 8.5; TDP1 block: 2.3%; TDP1 cell CPT: inconclusive

Results for CC(C)(C)CC(=O)NC(=S)NCc1ccccc1 ?
DT40 TDP1 no CPT: 0.5%; CtBP-E1A inh: 24.6; IL-1B inflam inh: 83.5; Six1-Eya2 inh: 9.7; TDP1 block: -3.1%; TDP1 cell CPT: inconclusive

Results for Cc1cc(C(=O)NCC2CCC3(CCN(Cc4ccc5ccccc5c4)CC3)O2)n(C)n1 (stereo not given) ?
DT40 TDP1 no CPT: 16.4µM*; TDP1 cell CPT: 20.6µM*

What do the screens show for `NC(=O)CC(NC(=O)c1ccc(Br)cc1)c1ccc(NC2CCCCC2)c([N+](=O)[O-])c1` (stereo not given)?
DT40 TDP1 no CPT: 16.4µM*; CtBP-E1A inh: 2.8; IL-1B inflam inh: 11.1; Six1-Eya2 inh: 0.9; TDP1 cell CPT: 14.6µM*

How did CCNC(=O)c1ccc(C2SCC(=O)N2Cc2ccco2)cc1 (stereo not given) do in these assays?
DT40 TDP1 no CPT: -2.3%; CtBP-E1A inh: 0.4; IL-1B inflam inh: -1.5; Six1-Eya2 inh: -0.9; TDP1 block: 1.9%; TDP1 cell CPT: -14.1%

How did O=C1Nc2cc(C(=O)NCCCN3CCOCC3)ccc2S/C1=C/c1cccc(Cl)c1 do in these assays?
DT40 TDP1 no CPT: inconclusive; IL-1B inflam inh: -3.9; Six1-Eya2 inh: -11.4; TDP1 block: 6.7%; TDP1 cell CPT: inconclusive

How did C[C@H]1CN([C@@H](C)CO)C(=O)c2cccc(NC(=O)Nc3ccc(C(F)(F)F)cc3)c2O[C@H]1CN(C)C do in these assays?
DT40 TDP1 no CPT: inconclusive; CtBP-E1A inh: -25.3; IL-1B inflam inh: -9.3; Six1-Eya2 inh: 10.5; TDP1 block: -0.2%; TDP1 cell CPT: 20.6µM*

What do the screens show for `Cc1cccc(N2CCN(C(=O)CC(NC(=O)c3ccccc3Cl)c3ccccc3)CC2)c1C` (stereo not given)?
DT40 TDP1 no CPT: inconclusive; CtBP-E1A inh: 0.5; IL-1B inflam inh: -4.4; Six1-Eya2 inh: -0.7; TDP1 block: 2.7%; TDP1 cell CPT: 18.4µM*

What do the screens show for `CC1(C)Cc2c(cnn2-c2ccc(F)cc2)C(NC(=O)CCN2CCCC2=O)C1` (stereo not given)?
DT40 TDP1 no CPT: inconclusive; CtBP-E1A inh: -0.4; IL-1B inflam inh: 34.0; Six1-Eya2 inh: -0.9; TDP1 block: 1.8%; TDP1 cell CPT: 18.4µM*

How did CCOC(=O)c1c(C)nn(-c2ncccc2NC(=O)NC(C)C)c1C do in these assays?
DT40 TDP1 no CPT: -0.9%; CtBP-E1A inh: 1.9; IL-1B inflam inh: 14.2; Six1-Eya2 inh: -18.1; TDP1 block: -7.6%; TDP1 cell CPT: 20.4%

Results for O=c1cc(CSc2nnc(-c3cccs3)n2Cc2ccccc2)nc2sc3ccccc3n12 ?
DT40 TDP1 no CPT: 3.66µM*; CtBP-E1A inh: -7.5; IL-1B inflam inh: -51.1*; Six1-Eya2 inh: -16.4; TDP1 block: -5.3%; TDP1 cell CPT: 5.8µM*

How did COc1ccc(NC(=O)C(c2ccccc2)c2ccccc2)c(OC)c1 do in these assays?
DT40 TDP1 no CPT: inconclusive; CtBP-E1A inh: -1.2; IL-1B inflam inh: -14.3; Six1-Eya2 inh: 0.6; TDP1 cell CPT: inconclusive

How did CC(=O)N1CCc2cc(CNS(=O)(=O)c3ccccc3C(F)(F)F)ccc21 do in these assays?
DT40 TDP1 no CPT: 0.5%; TDP1 block: 0.0%; TDP1 cell CPT: -2.3%

What do the screens show for `CCOC(=O)C1=C(C)NC2=C(C(=O)CCC2)C1c1cn(Cc2ccc(Cl)cc2Cl)nc1-c1ccccc1` (stereo not given)?
DT40 TDP1 no CPT: 20.6µM*; CtBP-E1A inh: 2.9; IL-1B inflam inh: inconclusive; Six1-Eya2 inh: -0.6; TDP1 block: 3.1%; TDP1 cell CPT: 16.4µM*

Results for CCCN1CCN(c2ncnc3sc(C(=O)Nc4c(C)cc(C)cc4C)c(C)c23)CC1 ?
DT40 TDP1 no CPT: 10.3µM*; TDP1 block: 6.2%; TDP1 cell CPT: 16.4µM*
